Sampled rows, rich in hits. Any-hit rate of the full collection: about 0.5%.
E coli growth-1 – inhibitors of Escherichia coli growth; OD600, 23 h; stronger effect = lower value; 330,000 tested, 0.21% active; OD600 absorbance (test concentration not listed);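 active = OD600 absorbance below the run mean of sample wells minus 3.6 SD, in any replicate, cut at about 0.56 in these data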
Tat export inh – E. coli Tat transport inhibition | E. coli MC4100 TorA-mCherry Tat export, fluorescence | 340,000 tested, 0.036% active | inhibition, % at 10 µM;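 active = mean replicate inhibition at least 50% and at least half of replicates individually reaching 50%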;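 also: exported cargo escapes ClpAP degradation while cytoplasmic cargo is degraded and loses fluorescence; 0% = median of neutral control wells and 100% = median of NaSCN control wells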
AddAB inh – less growth of phage-infected E. coli with AddAB; inhibition, % at 11.9 µM; 330,000 tested, 0.29% active; E. coli expressing H. pylori AddAB, absorbance growth; in the data active = inhibition above about 12%;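 also: 0% = vehicle wells of infected cells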
E coli growth-2 – counter-screen for AddAB inhibitors: E. coli growth inhibition; E. coli V3065 growth, OD600 absorbance, 18 h; inhibition, % at 11.9 µM; 330,000 tested, 0.27% active;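 active = inhibition above the campaign's mean inhibition across all tested compounds plus 3 SD, cut at about 9.9% in these data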;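 also: uninfected addAB+ strain grown without phage in ampicillin broth; 0% = DMSO wells and 100% = ciprofloxacin 0.95 µg/ml wells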
phage Ecoli inh – E. coli growth loss with phage present. growth absorbance. inhibition, % at 11.9 µM. 360,000 tested, 0.26% active; in the data active = inhibition above about 11%
AddAB conf – growth loss of T4-infected E. coli expressing H. pylori AddAB, confirmed | 880 tested, 64% active | E. coli V3065 expressing H. pylori AddAB, T4 phage, OD; T4 phage with gene 2 nonsense mutations | shares compounds with AddAB inh | inhibition, % at 11.9 µM;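 active = mean inhibition above a set limit taken from the earlier primary screen, cut at about 13% in these data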;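 also: higher means less bacterial growth since AddAB block lets phage replicate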
RecBCD counter – counter-screen: growth loss of RecBCD+ E. coli with mutant T4 phage; 880 tested, 73% active; E. coli V66 + mutant T4 phage, OD growth; shares compounds with AddAB inh; inhibition, % at 11.9 µM;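 active = mean inhibition above the mean of solvent-only control wells plus 3 SD, cut at about 4% in these data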;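 also: optical density read after an 18 h incubation at 37 °C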
Bact viability – counter-screen: bacterial growth inhibition | 880 tested, 35% active | bacterial viability, absorbance (AddAB counterscreen) | inhibition, % at 11.9 µM | shares compounds with AddAB inh; in the data active = inhibition above about 25%
* hit, by the source's call.

Screening Cc1noc(C)c1NC(=O)N(C)CC1Oc2ccc(NS(=O)(=O)c3c(C)noc3C)cc2C(=O)N(C(C)CO)CC1C (stereo unspecified) returned E coli growth-1 0.67.
`Cc1cc(C)nc(N/C(=N\S(=O)(=O)Cc2ccccc2)Nc2ccccc2)n1` gave E coli growth-1 0.7.
CCN1CCN(C(=O)C2CCN(c3nnc(-n4c(C)ccc4C)s3)CC2)CC1 was read as E coli growth-1 0.73, Tat export inh 8, AddAB inh 131*, E coli growth-2 2, phage Ecoli inh 1, AddAB conf 5, RecBCD counter 1 and Bact viability -1.
Screening CN1CCN(Cc2cc(COCc3ccccc3)c3cccnc3c2O)CC1 returned Tat export inh 13, AddAB inh 8, E coli growth-2 0 and phage Ecoli inh 7.
Screening O=C(Nc1ncc([N+](=O)[O-])s1)C1CC(=O)N(c2ccc(F)cc2)C1 (stereo unspecified) returned E coli growth-1 0.56, Tat export inh -6, AddAB inh 4, E coli growth-2 -3 and phage Ecoli inh 1.
`Cc1cc(O)c(Sc2ncn[nH]2)cc1NS(=O)(=O)c1ccc(Cl)cc1` gave E coli growth-1 0.69, Tat export inh 6, AddAB inh 1, E coli growth-2 -1 and phage Ecoli inh 3.
For O=[N+]([O-])c1cc(O)c2ncccc2c1 the results were E coli growth-1 0.13*, AddAB inh 14*, E coli growth-2 16*, phage Ecoli inh 4, AddAB conf 34*, RecBCD counter 8.9* and Bact viability 4.
Screening CCCC(=O)NC(c1ccc(C)cc1)c1ccc2cccnc2c1O (stereo unspecified) returned Tat export inh -1, AddAB inh 24*, E coli growth-2 34*, AddAB conf 28*, RecBCD counter 26* and Bact viability 24.
For CCOC(=O)c1[nH]c2ccccc2c1NC(=O)C(CC)CC the results were E coli growth-1 0.71, Tat export inh 12, AddAB inh 63*, E coli growth-2 11*, phage Ecoli inh 2, AddAB conf -3, RecBCD counter 0 and Bact viability -2.
`Cc1cc(C(=O)N/N=C/c2ccc([N+](=O)[O-])o2)c(C)o1` gave Tat export inh -12, AddAB inh 13*, E coli growth-2 9, phage Ecoli inh 6, AddAB conf 98*, RecBCD counter 7.9* and Bact viability 17.
Screening C=CCN(c1ccccc1)S(=O)(=O)c1cccc(C(=O)NNC(=O)c2ccccc2O)c1 returned E coli growth-1 0.7, Tat export inh -4, AddAB inh 12*, E coli growth-2 0, phage Ecoli inh 5, AddAB conf 5, RecBCD counter 4 and Bact viability 4.
For Cc1ccccc1C=N/N=C1/NC(=O)CCS1 the results were E coli growth-1 0.67.
COc1cccc(/C=N\NC(=O)c2ccc(Cn3cc(Br)c([N+](=O)[O-])n3)o2)c1O was read as Tat export inh -4, AddAB inh 16*, E coli growth-2 9.9*, phage Ecoli inh 10, AddAB conf 31*, RecBCD counter 7.1* and Bact viability 20.
`CCc1ccc(NC(=S)NCc2cccnc2)cc1` gave E coli growth-1 0.61, Tat export inh -9, AddAB inh 14*, E coli growth-2 11*, phage Ecoli inh 7, AddAB conf 6, RecBCD counter 6.7* and Bact viability 4.
For O=C(Nc1nnc(N=Cc2ccco2)s1)c1ccc(F)cc1 the results were E coli growth-1 0.7.
S=C(NCC1CCCCC1)Nc1ccc(Oc2ccccc2)cc1 was read as E coli growth-1 0.69, Tat export inh -10, AddAB inh 3, E coli growth-2 3 and phage Ecoli inh 8.
For O=C(O)c1ccc(NN=C/C=C/c2ccc([N+](=O)[O-])o2)cc1 the results were E coli growth-1 0.63.
For CC(=NNC(=O)c1ccc(NS(=O)(=O)c2cccs2)cc1)c1ccc2ccccc2c1 the results were E coli growth-1 0.69.
`Cc1ccsc1C=Nn1c(C2CCCCC2)n[nH]c1=S` gave E coli growth-1 0.67.
`COc1ccccc1Nc1nc(Cl)nc(NC(C)(C)C)n1` gave E coli growth-1 0.68, Tat export inh 8, AddAB inh 96*, E coli growth-2 79*, phage Ecoli inh 2, AddAB conf -3, RecBCD counter -2 and Bact viability -2.
For CC(C)COc1ccc(S(=O)(=O)n2cc(F)c(=O)[nH]c2=O)cc1 the results were E coli growth-1 0.67, Tat export inh -4, AddAB inh 13*, E coli growth-2 7, phage Ecoli inh 7, AddAB conf 4, RecBCD counter 2 and Bact viability 4.
Cc1nc2sc(C(c3ccco3)N3CCN(C(c4ccccc4)c4ccccc4)CC3)c(O)n2n1 (stereo unspecified) was read as E coli growth-1 0.81, Tat export inh 12, AddAB inh 37*, E coli growth-2 22*, phage Ecoli inh 2, AddAB conf 5, RecBCD counter 3 and Bact viability 2.
Screening COc1cccc(C=NNc2nn3cnnc3c3ccccc23)c1O returned E coli growth-1 0.74.
Screening Cc1ccc(OCC(=O)NN=Cc2cccnc2)cc1C returned E coli growth-1 0.68.
For CCOC(=O)NN=C1CC(C)S(=O)(=O)c2ccc(Cl)cc21 (stereo unspecified) the results were E coli growth-1 0.63.
Screening CC(C)CC(=O)Nc1ccccc1N1CCN(c2ccccc2)CC1 returned E coli growth-1 0.66, Tat export inh 8, AddAB inh 15*, E coli growth-2 7, phage Ecoli inh 0, AddAB conf -4, RecBCD counter 0 and Bact viability -5.
Screening Cc1nn(Cc2ccccc2)c(C)c1C=NNC(=O)c1ccncc1 returned E coli growth-1 0.62.
For O=C(Nc1ccccc1Cl)c1ccc([N+](=O)[O-])o1 the results were E coli growth-1 0.57, Tat export inh -17, AddAB inh 31*, E coli growth-2 24*, phage Ecoli inh 9, AddAB conf 92*, RecBCD counter 10* and Bact viability 29*.
Screening O=C(CN1CCCc2ccccc21)N/N=C/c1ccccc1 returned Tat export inh 10, AddAB inh 3, E coli growth-2 -2 and phage Ecoli inh 3.
